Reference: PubChem BioAssay (NCI)
The panel holds about 83,000 compounds, 20% with a hit somewhere; the sample as a whole holds those more often.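 Method: cells in 96-well plates; compound added at one concentration; 48 h incubation; percent growth measured; values under 10 scored active.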 Active and inactive are the calls of the source.

Test system: ACHN renal
Assay: NCI-60 one-dose screen, 48 h (100 = growth as untreated, 0 = no growth, -100 = all killed)
Conditions: 10 µM unless noted

Structure (SMILES)	growth
COc1ccc(/C=C/c2nc(Nc3ccc(S(=O)(=O)Nc4cc(C)on4)cc3)c3ccccc3n2)cc1	54.2% (inactive)
NS(=O)(=O)c1ccc(CCN2C(=O)c3cc(Cl)c(Cl)cc3C2=O)cc1	105% (inactive)
C/C=C(\C)C(=O)NC1=CC[C@@]2(C)C(=CCC3C2CC[C@@]2(C)C3CC[C@@H]2C(C)N(C)C)C1=O (some centres undefined)	65.6% (inactive)
O=c1c2c(c(=O)n1O)c1c3ccc[nH]c3nc1c1nc3[nH]cccc3c12	88.3% (inactive)
Cc1ccc(C(=O)/C(=C\c2ccc([N+](=O)[O-])cc2)S(=O)Cc2ccc(F)cc2)cc1 (centres undefined)	-1.53% (active)
O=C(Nc1ncc(Cc2cc(Cl)ccc2Cl)s1)c1cccs1	60.8% (inactive)
O=C(C[n+]1cccc2ccccc21)c1ccc(O)c(O)c1	23.7% (inactive)
OCc1cnccc1NCCCCOc1ccc(Oc2ccccc2)cc1	80.3% (inactive)
Oc1cccc(CCc2ccc(Oc3cc(CCc4cccc(O)c4)cc(O)c3O)cc2)c1	77.1% (inactive)
CC/C(=C\c1ccc(OC)cc1)C(=O)c1ccc(OC)cc1	96.9% (inactive)
CN1C(N2CCN(S(=O)(=O)c3ccccc3)CC2)=NS(=O)(=O)c2ccccc21	106% (inactive)
O=C1Nc2ccc(F)cc2/C1=C\c1c(-c2ccccc2)nc2ccccn12	53.4% (inactive)
O=C(Cn1c(C(=O)c2ccccc2)nc2ccccc21)c1ccc(F)cc1	95.8% (inactive)
COc1ccc(C(=O)c2nc3ccccc3n2CC(=O)c2ccc(Cl)cc2)cc1	48.6% (inactive)
